From PubChem BioAssay (NCATS) come the findings set out here.

The target in experiment [1] is Cytochrome P450 2C19 (Homo sapiens) (UniProt P33261). The experiment is described as follows: qHTS Assay for Inhibitors and Substrates of Cytochrome P450 2C19 (AID 899). Also: nearly all actives have a fitted effect of over 60% in size. Also: potency is read from the fitted curve at half-maximal effect. To be noted: recombinant CYP2C19, luciferin-H EGE luminescence; series mostly up to 57.1 µM. The gist of the method: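 Luminescence readout of luciferin formed from 10uM Luciferin-H EGE (KM level) by 5 nM CYP2C19 in 50mM KPO4. 60 min NADPH-driven reaction at 37C after 10 min compound preincubation; data scaled to 57uM ketoconazole inhibition.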
A general note: In qHTS, concentration-response curves come from the screen itself.

The nature of experiment [2]: Cell Viability - SH-SY5Y (AID 544).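 Also: cells exposed to compound for 40 hours; nearly all actives have a fitted effect of over 55% in size.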 To be noted: SH-SY5Y neuroblastoma cell viability; viability change, negative = cytotoxic: at 92.2 µM (top of the series). The method in brief:
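SH-SY5Y human neuroblastoma cells (1500/well) incubated 5 h, then compound-treated 40 h at 37 °C in complete medium. Viability read as intracellular ATP by CellTiter-Glo luminescence after 20 min; AC50 from Hill-equation fits of qHTS concentration-response.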

Experiment [3] can be described thus: Cellular Toxicity (caspase-3) Hek293 (AID 664).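 Also: cells exposed to compound for 16 h at 37 °C before readout.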 The following applies: HEK293 caspase-3 activation, DMSO = 0%, 100 µM tamoxifen = 100%; series mostly up to 92.2 µM. The method in brief:
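HEK293 cells in complete medium treated 16 h at 37 °C, then Caspase-Glo 3/7 luminescence read after 20 min at room temperature. Normalized to DMSO and 100 uM tamoxifen; AC50 from Hill fit of concentration-response.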

A short description of experiment [4]: MultiTox-Fluor Cytotoxicity Assay - LYMP1-001 - Dead Cells (AID 946). Also: potency is read from the fitted curve at half-maximal effect. To be noted: LYMP1-001 lymphoblastoid cells, dead-cell protease fluorescence; series mostly up to 92.2 µM. The gist of the method: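 AC50 from Hill fit of concentration-response; data normalized to DMSO (basal) and 15 uM tetraoctylammonium bromide (100%). LYMP1-001 lymphoblastoid cells, 2500/well, 16 hr compound at 37 C; dead-cell protease fluorescence, Ex/Em 485/520.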

Experiment [5] can be described thus: Cell Viability - LYMP1-003 - Assay at 40 hr (AID 964). Also: nearly all actives have a fitted effect of over 60% in size. Also: potency is read from the fitted curve at half-maximal effect. To be noted: LYMP1-003 lymphoblastoid viability; series mostly up to 92.2 µM. The gist of the method: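 LYMP1-003 human lymphoblastoid cells, 2500/well, preincubated 5 h at 37 C, then treated with compound for 40 h at 37 C. Intracellular ATP read by CellTiter-Glo luminescence after 30 min at room temperature; AC50 from Hill-equation fits.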

Experiment [6] can be described thus: Cell Viability - LYMP2-009 (AID 968). Also: nearly all actives have a fitted effect of over 55% in size. Also: potency is read from the fitted curve at half-maximal effect. To be noted: LYMP2-009 lymphoblastoid cell viability; series mostly up to 92.2 µM.
Experiment [7] can be described thus: Cell Viability - LYMP2-011 (AID 969).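 Also: 0% = DMSO only and full inhibition = 92 µM tetraoctylammonium bromide; nearly all actives have a fitted effect of over 60% in size.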 The following applies: LYMP2-011 lymphoblastoid cells viability; series mostly up to 92.2 µM. The method in brief:
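2500 cells/well in complete medium, compound-treated 24 h at 37 C. Viability read as intracellular ATP by CellTiter-Glo luminescence after 30 min at room temperature. AC50 from Hill fits of qHTS concentration-response data.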

The nature of experiment [8]: Cell Viability - LYMP2-015 (AID 971). Also: nearly all actives have a fitted effect of over 55% in size. Also: potency is read from the fitted curve at half-maximal effect. To be noted: LYMP2-015 lymphoblastoid cell viability; series mostly up to 92.2 µM. The gist of the method:
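LYMP2-015 human lymphoblastoid cells (2500/well) in complete medium, compound-treated 24 h at 37 C; viability read as cellular ATP by CellTiter-Glo luminescence after 30 min at room temperature. AC50 from Hill-equation fits of qHTS concentration-response data.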

A short description of experiment [9]: Cell Viability - LYMP2-019 (AID 973). Also: nearly all actives have a fitted effect of over 55% in size. Also: potency is read from the fitted curve at half-maximal effect. To be noted: LYMP2-019 lymphoblastoid cell line viability; series mostly up to 92.2 µM. The gist of the method:
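Human lymphoblastoid LYMP2-019 cells (2500/well) preincubated 5 h at 37 C, then treated 24 h at 37 C in complete medium. Viability by CellTiter-Glo ATP luminescence after 30 min at room temperature; AC50 from Hill fits.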

Experiment [10] in a line: Cell Viability - LYMP2-023 (AID 975). To be noted: LYMP2-023 lymphoblastoid cell viability; series mostly up to 92.2 µM. The method in brief: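 LYMP2-023 human lymphoblastoid cells, 2500/well, preincubated 5 hr at 37 C, then compound-treated 24 hr at 37 C in complete medium. CellTiter-Glo luminescence (ATP) after 30 min at room temperature; AC50 from Hill-equation fits; tetraoctylammonium bromide positive control.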

The nature of experiment [11]: Cell Viability - LYMP2-006 (AID 978). Also: nearly all actives have a fitted effect of over 60% in size. Also: potency is read from the fitted curve at half-maximal effect. To be noted: LYMP2-006 lymphoblastoid cell viability, qHTS; series mostly up to 92.2 µM. The method in brief:
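Concentration-dependent loss of intracellular ATP in a human lymphoblastoid line after 24 hr treatment at 37 C was measured by CellTiter-Glo luminescence, with AC50 values obtained from standard Hill-equation modelling.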

Experiment [12] in a line: Cell Viability - LYMP2-012 (AID 982). To be noted: LYMP2-012 lymphoblastoid cell viability qHTS; series mostly up to 92.2 µM.
A short description of experiment [13]: Cell Viability - LYMP2-020 (AID 986). Also: nearly all actives have a fitted effect of over 55% in size. Also: potency is read from the fitted curve at half-maximal effect. To be noted: series mostly up to 92.2 µM. The gist of the method:
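Human lymphoblastoid LYMP2-020 cells (2500/well) preincubated 5 h at 37 C, then treated 24 h at 37 C. Viability measured as intracellular ATP by CellTiter-Glo luminescence after 30 min at room temperature; AC50 from Hill fits.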

Experiment [14] can be described thus: Cell Viability - LYMP2-026 (AID 989). Also: nearly all actives have a fitted effect of over 50% in size. Also: potency is read from the fitted curve at half-maximal effect. To be noted: LYMP2-026 lymphoblastoid cell viability, qHTS; series mostly up to 92.2 µM. The gist of the method: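 Human lymphoblastoid LYMP2-026 cells, 2500/well, exposed to compound 24 h at 37 C in complete medium. Viability as intracellular ATP by CellTiter-Glo luminescence; AC50 from Hill fits of qHTS concentration-response.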

Experiment [15] in a line: Cell Viability - LYMP1-002 - Assay at 40 hr (AID 994). To be noted: LYMP1-002 lymphoblastoid cell viability; series mostly up to 92.2 µM. The method in brief:
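LYMP1-002 human lymphoblastoid cells (2500/well, complete medium) were treated with compounds for 40 hr at 37 C. Intracellular ATP was measured by CellTiter-Glo luminescence, and AC50 values came from Hill-equation fits of concentration-response data; tetraoctylammonium bromide was the positive control.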

Experiment [16] has as its target Estrogen receptor (Homo sapiens) (UniProt P03372). Put plainly: qHTS assay for small molecule antagonists of estrogen receptor alpha signaling (AID 588513; active = well fitted curve in the direction sought with a large enough effect in the signal ratio, with a control signal flat, not every such curve was filed as active; the % refers to the signal ratio; also: % is scaled to controls: 0 for no effect and ±100 for the full control effect). To be noted: ER-alpha-UAS-bla HEK293, beta-lactamase ratio, antagonist mode; series mostly up to 76.9 µM. The gist of the method: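 Cells were plated at 5000/well and incubated 4 h at 37 C. Compounds were added as 1:2 dilution series, duplicates. 17-beta-estradiol (0.5nM final) was added for 18 h before CCF4 detection.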

For experiment [17], the target named is Peroxisome proliferator-activated receptor delta (Homo sapiens) (UniProt Q03181). The experiment is described as follows: qHTS assay for small molecule agonists of peroxisome proliferator-activated receptor delta signaling (AID 588534; calls by dose curve;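 also: 0% = DMSO basal wells and 100% = positive control agonist at 10 µM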). The following applies: HEK293T PPARdelta-UAS-bla, beta-lactamase ratio, 18 h; series mostly up to 76.7 µM. The method in brief: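 Cells carrying a PPAR-delta beta-lactamase reporter were treated with compounds for 18 h at 37 °C in agonist mode. CCF4 fluorescence was read after 2 h; EC50 and efficacy from Hill fits.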

The target in experiment [18] is Vitamin D3 receptor (Homo sapiens) (UniProt P11473). Put plainly: qHTS assay for small molecule agonists of vitamin D receptor signaling (AID 588543; calls by dose curve;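 also: 0% = DMSO basal and 100% = reference agonist control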). The following applies: HEK293T VDR-UAS-bla, beta-lactamase ratio, 16 h; series mostly up to 76.8 µM. The method in brief: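 qHTS in agonist mode: compound titrations stimulate a VDR-driven β-lactamase reporter in HEK293T cells over 16 h at 37 °C. Response normalized to 50 nM 1α,25-dihydroxyvitamin D3 = 100%, DMSO = 0%; Hill fitting gives EC50 and maximal response.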

Experiment [19] is described as follows: qHTS assay for small molecule agonists of retinoid X receptor alpha signaling (AID 588544). The following applies: HEK293T RXRa-UAS-bla, beta-lactamase reporter, 18 h; 530 nm emission.
The target in experiment [20] is Nuclear receptor subfamily 1 group I member 2 (Rattus norvegicus) (UniProt Q9R1A7). The experiment is described as follows: qHTS assay for small molecule activators of the rat pregnane X receptor (rPXR) signaling pathway (AID 651751; call rule not given here; also: 0% is about no effect). To be noted: rPXR reporter cells, luciferase (One-Glo), 24 h.

The structures appear in SMILES notation. Several values for one entry are separate records, joined by “and”; a condition that tells them apart may be missing. Equal values may be shown once. Records with an inconclusive call do not appear. Activity calls are given as the source filed them. Unless noted, calls follow the shape of the dose curve; as a rule, active = well fitted curve in the direction sought with a large enough effect; inconclusive = small, poorly fitted or top-dose-only effect, or another doubt; inactive = no such curve, though single readings can be large; an effect the other way counts as inactive or inconclusive.

Chain of Cytochrome P450 2C19 (Homo sapiens) (P33261 whole entry, looked up): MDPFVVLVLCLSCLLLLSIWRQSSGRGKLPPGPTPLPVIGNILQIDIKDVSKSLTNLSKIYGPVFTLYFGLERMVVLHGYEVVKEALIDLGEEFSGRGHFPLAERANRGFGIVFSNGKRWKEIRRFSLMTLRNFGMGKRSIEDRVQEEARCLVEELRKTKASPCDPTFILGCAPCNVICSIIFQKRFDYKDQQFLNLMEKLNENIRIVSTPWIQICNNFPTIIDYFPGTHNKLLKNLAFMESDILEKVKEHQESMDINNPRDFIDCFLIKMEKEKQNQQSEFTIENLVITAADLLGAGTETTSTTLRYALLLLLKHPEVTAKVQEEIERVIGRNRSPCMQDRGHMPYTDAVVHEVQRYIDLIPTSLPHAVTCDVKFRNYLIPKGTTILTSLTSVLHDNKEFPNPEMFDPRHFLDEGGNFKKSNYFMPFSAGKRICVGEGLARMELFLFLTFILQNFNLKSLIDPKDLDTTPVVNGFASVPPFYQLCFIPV
Chain of Vitamin D3 receptor (Homo sapiens) (P11473 whole entry, looked up): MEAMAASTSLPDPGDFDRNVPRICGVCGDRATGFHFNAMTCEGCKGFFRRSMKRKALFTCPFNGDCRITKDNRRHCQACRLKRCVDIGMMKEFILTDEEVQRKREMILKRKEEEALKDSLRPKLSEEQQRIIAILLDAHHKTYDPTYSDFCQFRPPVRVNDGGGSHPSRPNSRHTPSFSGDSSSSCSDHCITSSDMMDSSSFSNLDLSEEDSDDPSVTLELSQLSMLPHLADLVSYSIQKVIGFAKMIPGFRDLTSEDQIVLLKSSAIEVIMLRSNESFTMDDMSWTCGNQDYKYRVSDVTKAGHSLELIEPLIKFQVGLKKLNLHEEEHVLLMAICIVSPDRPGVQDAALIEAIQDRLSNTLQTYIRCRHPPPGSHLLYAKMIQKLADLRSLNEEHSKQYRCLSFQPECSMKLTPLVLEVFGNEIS
Chain of Nuclear receptor subfamily 1 group I member 2 (Rattus norvegicus) (Q9R1A7 whole entry, looked up): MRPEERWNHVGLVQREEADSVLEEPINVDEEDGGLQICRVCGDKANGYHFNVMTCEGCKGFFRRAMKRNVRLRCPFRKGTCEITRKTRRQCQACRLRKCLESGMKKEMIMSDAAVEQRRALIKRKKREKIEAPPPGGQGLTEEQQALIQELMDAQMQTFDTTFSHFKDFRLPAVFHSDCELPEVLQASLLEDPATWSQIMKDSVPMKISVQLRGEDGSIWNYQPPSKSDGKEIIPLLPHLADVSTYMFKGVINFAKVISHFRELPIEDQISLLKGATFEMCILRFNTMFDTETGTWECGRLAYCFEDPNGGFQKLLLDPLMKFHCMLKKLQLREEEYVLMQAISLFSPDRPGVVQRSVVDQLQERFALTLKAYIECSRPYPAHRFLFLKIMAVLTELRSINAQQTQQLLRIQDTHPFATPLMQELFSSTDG
Chain of Peroxisome proliferator-activated receptor delta (Homo sapiens) (Q03181 whole entry, looked up): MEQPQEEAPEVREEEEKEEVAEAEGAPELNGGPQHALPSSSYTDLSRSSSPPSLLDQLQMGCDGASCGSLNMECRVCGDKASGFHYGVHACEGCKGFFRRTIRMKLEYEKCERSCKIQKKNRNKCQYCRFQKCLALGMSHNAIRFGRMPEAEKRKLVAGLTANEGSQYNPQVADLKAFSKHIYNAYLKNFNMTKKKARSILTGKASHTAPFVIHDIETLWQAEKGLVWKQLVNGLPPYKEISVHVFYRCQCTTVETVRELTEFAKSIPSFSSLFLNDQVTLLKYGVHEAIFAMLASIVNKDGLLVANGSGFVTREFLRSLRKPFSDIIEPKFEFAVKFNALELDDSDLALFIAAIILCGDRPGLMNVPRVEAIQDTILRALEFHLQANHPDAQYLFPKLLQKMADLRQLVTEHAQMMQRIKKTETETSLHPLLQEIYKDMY
Chain of Estrogen receptor (Homo sapiens) (P03372 whole entry, looked up): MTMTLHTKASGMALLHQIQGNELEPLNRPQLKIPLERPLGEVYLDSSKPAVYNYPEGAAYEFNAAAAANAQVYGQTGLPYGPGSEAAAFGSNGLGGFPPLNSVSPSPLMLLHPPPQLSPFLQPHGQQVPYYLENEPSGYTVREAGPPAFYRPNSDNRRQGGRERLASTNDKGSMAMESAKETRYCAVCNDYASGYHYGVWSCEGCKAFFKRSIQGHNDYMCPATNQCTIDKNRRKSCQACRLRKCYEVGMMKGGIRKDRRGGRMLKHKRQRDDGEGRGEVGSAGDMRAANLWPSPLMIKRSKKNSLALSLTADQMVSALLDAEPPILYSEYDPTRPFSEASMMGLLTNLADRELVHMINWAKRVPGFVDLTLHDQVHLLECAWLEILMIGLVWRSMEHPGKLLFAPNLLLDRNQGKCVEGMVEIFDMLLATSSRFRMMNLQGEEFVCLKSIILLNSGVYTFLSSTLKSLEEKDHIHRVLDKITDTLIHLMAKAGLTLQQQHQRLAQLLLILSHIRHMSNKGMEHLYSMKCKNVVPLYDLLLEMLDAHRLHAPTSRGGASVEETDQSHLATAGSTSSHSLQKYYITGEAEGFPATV

On to `COc1ccc2c(c1O)-c1c(OC)c(OC)cc3c1[C@H](C2)N(C)CC3`, for which the Potency entry in [1] is “inactive”.

Regarding `CCNc1nc(Cl)nc(NC(C)C)n1`, the Potency entry in experiment [2], in experiment [4], in experiment [5], in experiment [6], in experiment [7] and in experiment [8] was “inactive” in each case. Also, the Potency entry in [9], in [10], in experiment [11], in experiment [12], in experiment [13] and in experiment [14] was “inactive” each time. Moreover, the Potency entry in experiment [15] and in experiment [16] was “inactive” each time. In addition, the call in experiment [3], in experiment [17] and in experiment [18] was inactive. The max response in [19] was 15.9% and 26.8%.

`O=S1OCC2C(CO1)C1(Cl)C(Cl)=C(Cl)C2(Cl)C1(Cl)Cl` (stereo not given): the Potency in experiment [5] is 39.8 µM (active). Besides, the Potency entry in [6], in [7], in experiment [8], in experiment [9], in experiment [10] and in experiment [12] was “inactive” throughout. In addition, the Potency entry in [13] and in experiment [16] was “inactive” throughout. In addition, in experiment [19], the max response was -15.4%.

In the case of `COC(=O)NC(=S)Nc1ccccc1NC(=S)NC(=O)OC`, the molecule was called inactive in experiment [3], in [17] and in experiment [18]. Besides, the Potency result in experiment [4], in [6], in [7], in [8], in experiment [9] and in [10] was “inactive” in each case. For the same molecule, the Potency entry in experiment [11], in experiment [12], in [13], in experiment [14], in experiment [15] and in experiment [16] was “inactive” each time. The max response in [19] is 18.1% and -8.17%; in experiment [20], 13.9% (inactive) and 14.6% (inactive).

Take `CCc1cccc(CC)c1N(COC)C(=O)CCl`: the molecule was called inactive in experiment [3], in [17] and in experiment [18]. The Potency in experiment [6], in [8], in experiment [9] and in experiment [13] was 50.1 µM (active) each time. In experiment [16], the Potency entry was “inactive”. Also, the max response was 19.2% in experiment [19]; -3.94% (inactive) and -1.3% (inactive) in experiment [20].

Consider `CNC[C@H](O)c1ccc(O)cc1`, for which the Potency entry in experiment [1] was “inactive”.

On to `COc1ccc2c(c1OC)C(=O)O[C@H]2[C@H]1c2cc3c(cc2CCN1C)OCO3`, for which the Potency in experiment [1] is 1.26 µM (active) and 79.4 nM (active).

As for `ClC1=C(Cl)C2(Cl)C3C(Cl)C=CC3C1(Cl)C2(Cl)Cl` (stereo not given), the Potency result in experiment [2], in [6], in experiment [9], in [10], in experiment [12] and in experiment [14] was “inactive” in each case. The Potency entry in experiment [15] and in [16] was “inactive” each time. For the same molecule, the Potency in [4] is 50.1 µM (active). Besides, the result in experiment [17] was inactive. For the same molecule, the max response in experiment [20] was -2.14% (inactive).

Turning to `COc1ccc2c(c1OC)CN1CCc3cc4c(cc3[C@H]1C2)OCO4`, in experiment [1], the Potency was 1.26 µM (active).

Consider `CN1CCc2cc3c(cc2[C@@H]1[C@@H]1OC(=O)c2c1ccc1c2OCO1)OCO3`, for which the Potency in experiment [1] was 398 nM (active) and 50.1 nM (active).

In the case of `ClC1=C(Cl)C2(Cl)C3C4C=CC(C4)C3C1(Cl)C2(Cl)Cl` (stereo not given), the Potency result in [2], in experiment [6], in experiment [15] and in experiment [16] was “inactive” in each case. Besides, the Potency in [11] was 39.8 µM (active); in experiment [13] it was 50.1 µM (active); in experiment [14] it was 50.1 µM (active). Further, the result in [17] and in experiment [18] was inactive. Moreover, the max response in [20] was 5.53% (inactive).

As for `C[C@@]12CC[C@H]3[C@@H](CC[C@@H]4C[C@H]5S[C@H]5C[C@]43C)[C@H]1CC[C@H]2O`, in experiment [1], the Potency was 0.0631 µM (active).

Turning to `Cc1nc2cnc(N3CCNCC3)nc2n(C)c1=O`, the Potency entry in experiment [1] is “inactive”.

As for `c1ccc(N=Nc2ccccc2)cc1`, the Potency result in [2], in experiment [4], in experiment [5], in [6], in [10] and in experiment [11] was “inactive” each time. Besides, the Potency entry in experiment [12], in [13], in experiment [14] and in experiment [15] was “inactive” in each case. For the same molecule, the result in experiment [18] was inactive. In addition, the max response in [19] was 8.95% and -1.18%; in [20], -2.25% (inactive) and 1.3% (inactive).

Take `COc1ccc(C[C@H]2c3cc(OC)c(OC)cc3CCN2C)cc1OC`: in experiment [1], the Potency entry is “inactive”.

For the molecule `CCN1C[C@]2(C)CC[C@H](OC)[C@@]34[C@@H]2[C@H](OC(C)=O)[C@]2(OCO[C@@]25C[C@@H](OC)[C@@H]2C[C@@]3(O)[C@H]5[C@@H]2OC)[C@H]14`, the Potency entry in [1] was “inactive”.

On to `COc1cc2c(cc1OC)[C@H](C)NCC2`, for which the Potency entry in experiment [1] is “inactive”.

Consider `C=C1C/C(=C\C)C(=O)O[C@@H]2CCN3CC=C(COC(=O)[C@@]1(C)O)[C@H]23`, for which the Potency entry in [1] was “inactive”.
